We go through 55 compounds from ChEMBL document CHEMBL4513216, “Probing the Open Global Health Chemical Diversity Library for Multistage-Active Starting Points for Next-Generation Antimalarials” (ACS Infect Dis, 2020).

Screen size: about 69,000 compounds; about 8,600 (12%) showed an effect of 50% or more. The list comes from a sample in which strong results are over-represented; it also holds similar structures and randomly drawn compounds.

The assay relates to Plasmodium berghei. The assay is described as follows: Screen against P. berghei liver stage (PbLuc), transformed with Luciferase, at 10uM. The class given is functional, HepG2. To be noted: tested at 10 uM.
Regarding `CC(c1ccc(F)c(F)c1)N(C)CCS(=O)(=O)CCC(N)=O` (stereo not given), the INHIBITION is reported as 41.5%.

Regarding `CN(CC(=O)NCC(F)(F)F)C(=O)c1ccc(C(=O)OC(C)(C)C)cc1`, the INHIBITION is given as 63.7%.

For the compound `Cc1cccc(CN2CC[C@H]3OCC[C@@]3(C(=O)N3CCOCC3)C2)n1`, the INHIBITION turned out to be 12.6%.

Take `CC(=O)N1CC[C@@]2(O)CCCC[C@H]2[C@@H]1c1ccc2c(c1)OCO2`: the INHIBITION is on record as 52.1%.

`CN1CCN(C(=O)c2ccccc2)CC(Cc2cc(N(C)C)ncn2)C1` (stereo not given): the INHIBITION is 21.1%.

With `COc1cc(N2CC[C@@H]3O[C@@H](c4ccncn4)C[C@H]3C2)ncn1`, the INHIBITION worked out at 73.2%.

For `COc1cccc(S(=O)(=O)CCN2CCN(CC(F)F)CC2)c1`, the INHIBITION is 28.2%.

Take `CC(=O)N1CCN([C@@H]2CC[C@@H](N(C)C(=O)C3CCCCC3)[C@H]2O)CC1`: the INHIBITION is 39.7%.

For the compound `CCn1nc2c(cc1=O)CN(Cc1nc(N)c3ccccc3n1)CC2`, the INHIBITION was 15.8%.

Turning to `Cc1nccn1C1CCCN(C(=O)COC2CCCC2)C1` (stereo not given), the INHIBITION was 39.735%.

Turning to `Cn1c(SCC(N)=O)nnc1-c1csc2c1CCCC2`, the INHIBITION is -21.8%.

Take `Cc1ncc(CN2CCc3c(nc(-c4ccccn4)[nH]c3=O)C2)n1C`: the INHIBITION was found to be 31.6%.

`COc1cccc(CN2CCN(Cc3ccc4nonc4c3)CC2=O)c1`: the INHIBITION came to 24.9%.

For the compound `CC(C)[C@H](N)C(=O)N1CCCC(C2=Nc3ccccc3S(=O)(=O)N2)C1` (stereo not given in full), the INHIBITION worked out at 26.4%.

As to `CC(=O)N1CCC(NC(=O)c2ccccc2-n2cnnn2)CC1`, the INHIBITION is listed as 35.9%.

As to `O=C([C@H]1C[C@H]2OCC[C@H]2N(CC2CCOCC2)C1)N1CCCCO1`, the INHIBITION stood at 50.9%.

For `COc1ccc2c(c1)ncn2C[C@]1(O)CCCN2CCCC[C@@H]21`, the INHIBITION came out at 58.5%.

Turning to `O=C(CSC1CCc2ccccc2NC1=O)Nc1ccc(CCO)cc1` (stereo not given), the INHIBITION stood at -10.8%.

For the compound `CC1(C(=O)NCc2ccsc2)CCOCC1`, the INHIBITION was found to be 44.9%.

As for `Cn1cccc1C(=O)N1CC[C@@]2(O)CCN(S(C)(=O)=O)C[C@H]2C1`, the INHIBITION was found to be 42.1%.

Regarding `Cc1nc(C)n(CC2CCCN(CC(=O)NC3CCOCC3)C2)n1` (stereo not given), the INHIBITION is given as -17%.

In the case of `CN(C)C(=O)N1CCn2c(Cn3cccn3)cnc2C1`, the INHIBITION stood at 62.5%.

Consider `CCOc1ncccc1CNC(=O)N1CCCC1c1ccsc1` (stereo not given), for which the INHIBITION turned out to be 40.9%.

As for `CCCNC(=O)c1cnc(N(C)C)nc1COC`, the INHIBITION is on record as -10.3%.

As to `O=C(CCO)N1CCC2(CCc3ccc(-c4ccoc4)cc32)CC1`, the INHIBITION is 0.923%.

Regarding `O=C(NCc1cc[nH]n1)NC1CCCN(c2ncccn2)C1` (stereo not given), the INHIBITION turned out to be -0.79%.

On to `Fc1ccc(-c2cnc(C3CCCN3)cn2)cc1` (stereo not given), for which the INHIBITION worked out at 27%.

With `CCC(=O)NCC(=O)NC(C)c1sc(-c2ccccc2F)nc1C` (stereo not given), the INHIBITION came to -2.94%.

Turning to `O=S(=O)(c1ccccc1Cl)N1CCCC(c2ncc[nH]2)C1` (stereo not given), the INHIBITION is listed as 21.6%.

Turning to `CC(C)(C)C1CCC(O)(CNC(=O)CCS(C)(=O)=O)CC1` (stereo not given), the INHIBITION was determined as -23.2%.

In the case of `Cc1cccc(C(=O)N2CC[C@]3(C[C@H](OCc4ccccn4)CO3)C2)c1`, the INHIBITION was 71.9%.

Regarding `CCS(=O)(=O)Nc1ccc2c(c1)C1(CCOCC1)CN2C`, the INHIBITION amounted to 46.6%.

For `O=C(NC1CC1)N1CCc2ncc(CN3CCOCC3)n2CC1`, the INHIBITION is recorded as 15.9%.

Consider `COCC1CCN(c2ccnc3ccsc23)C1` (stereo not given), for which the INHIBITION came to 79.5%.

`Cc1cc(C(=O)N2CC[C@@]3(O)CCN(C(=O)N4CCCC4)C[C@H]3C2)no1`: the INHIBITION is recorded as 1.74%.

For `O=C(NC1(c2cccc(F)c2)CCOCC1)c1ccoc1`, the INHIBITION is on record as 18.5%.

`COc1cccc(CSCC(=O)NCc2cccnc2)c1`: the INHIBITION amounted to 54.5%.

As for `COc1ccc(-c2cnc(CN3CCCC3Cn3cccn3)o2)cc1` (stereo not given), the INHIBITION came to -21.8%.

On to `CCc1nc(C2CCCN2CCCS(=O)(=O)c2ccccc2)no1` (stereo not given), for which the INHIBITION is on record as 51.2%.

As for `COc1ccccc1C(C)(C)NC(=O)Nc1ccc(F)c(C(N)=O)c1`, the INHIBITION was -16.9%.

`c1coc(CN2CCC3(CC2)COCCN(CCN2CCCC2)C3)c1`: the INHIBITION was found to be 0.923%.

In the case of `Cc1cc(C)nc(NC2CCc3nc(C)nn3C2)n1` (stereo not given), the INHIBITION is -12.1%.

For `O=C([C@H]1C[C@H]2OCC[C@H]2N(CC2CCOCC2)C1)N1CCCC1`, the INHIBITION stood at 76.3%.

Turning to `Cc1ccccc1CNC(=O)c1ccccc1-n1cc(CN)cn1`, the INHIBITION worked out at 20.8%.

As to `COCc1csc(NC(=O)NCc2ccccn2)n1`, the INHIBITION is -3.99%.

On to `CNC(=O)N1CC[C@H]2N(C)CC[C@@]2(C(=O)N2CCOCC2)CC1`, for which the INHIBITION came out at -18.4%.

As to `O=C(NC1CC1)c1cc(Sc2ncccn2)ccn1`, the INHIBITION is -17.1%.

As to `c1csc(CN2CCn3c(Cn4cncn4)cnc3C2)n1`, the INHIBITION amounted to 45.5%.

Consider `CCN(CC1CN(Cc2ncc(C)o2)CCO1)c1cccnn1` (stereo not given), for which the INHIBITION is -17.4%.

As for `CNC(=O)CN1CCC(c2cc(OC)cc(OC)c2)C1` (stereo not given), the INHIBITION is 45.1%.

On to `CN1CC2(CCNCC2)COc2ccccc2S1(=O)=O`, for which the INHIBITION was -15.7%.

Take `Cn1cc(NC(=O)N2CCCC2c2cccnc2)ccc1=O` (stereo not given): the INHIBITION was -72.2%.

As for `Fc1cccnc1Oc1cc(F)c(CN2CCCC2)c(F)c1`, the INHIBITION is given as 9.84%.

Consider `CC(=O)N1CCC2(CCN(C(=O)c3ccc(F)c(C(F)(F)F)c3)CC2)C1`, for which the INHIBITION was 6.6%.

Regarding `CC(C)(C)n1ncc2c1NC(=O)CC2c1ccc(C#N)cc1` (stereo not given), the INHIBITION was -1.04%.
